An excerpt weighted towards active compounds, which were near 18% of everything screened.
RORg inh: ROR gamma (mouse) transcription inhibition; P51450; Drosophila S2 Gal4-RORgamma UAS-luciferase reporter, 20 h; Potency, µM (highest dose often 53.6 µM), inactives show top-dose activity change, negative = inhibition, usual class: inhibitors; 310,000 tested, 5.4% active; AID 2551; further: potency means the concentration at half of the fitted maximal effect; nearly all actives have a fitted effect of over 60% in size
Target sequence (P51450 whole entry, looked up, the tested form may be a part): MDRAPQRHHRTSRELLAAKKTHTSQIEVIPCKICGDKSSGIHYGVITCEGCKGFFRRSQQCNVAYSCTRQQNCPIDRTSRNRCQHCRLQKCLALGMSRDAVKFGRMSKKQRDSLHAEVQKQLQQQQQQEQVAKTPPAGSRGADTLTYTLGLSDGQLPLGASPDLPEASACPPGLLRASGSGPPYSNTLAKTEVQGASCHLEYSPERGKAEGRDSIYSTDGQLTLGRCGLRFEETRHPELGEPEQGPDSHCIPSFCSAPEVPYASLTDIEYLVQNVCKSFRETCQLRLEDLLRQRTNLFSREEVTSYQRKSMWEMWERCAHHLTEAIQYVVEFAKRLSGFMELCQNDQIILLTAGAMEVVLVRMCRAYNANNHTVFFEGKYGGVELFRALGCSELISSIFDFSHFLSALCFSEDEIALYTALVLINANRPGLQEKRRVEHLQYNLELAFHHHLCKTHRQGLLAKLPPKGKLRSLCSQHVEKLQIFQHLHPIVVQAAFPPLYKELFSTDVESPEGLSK
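Read-out: Photinus luciferase luminescence; inhibitors lower reporter signal. Insect Schneider cells with Gal4-ROR gamma fusion under metallothionein promoter, UAS reporter; 700 uM final copper sulfate induction, 20 hr, ambient temperature.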
IL-1B inflam inh: inhibitors of inflammasome signaling (IL-1 beta secretion); THP-1 LPS/ATP IL-1B secretion, AlphaLISA, 16 h; active compounds read low; activity change, % at 57.5 µM; 360,000 tested, 4.7% active; in the data active means activity change below about -50%; inconclusive means mostly about -30% to -49%
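Secreted IL-1B measured by AlphaLISA bead assay after 16 h compound exposure of THP-1 cells; compounds (final up to 57.5 uM) added 1 h before LPS (250 ng/mL) and ATP (1.25 mM) stimulation; lower signal means less secretion.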
LDHA block: blocks human lactate dehydrogenase A; P00338; purified LDHA, NADH/diaphorase-resazurin fluorescence; active compounds read low; activity change, % (values are at about 110 or 230 µM); 480,000 tested, 0.15% active; AID 1347041; in the data active means activity change below about -30%; inconclusive means mostly about -25% to -30%;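 further: plate controls were DMSO wells for no effect and wells without enzyme for full effect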
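Enzyme activity of human lactate dehydrogenase 5 (2 nM; 0.06 mM NADH, 0.2 mM pyruvate, 5 min, RT) is measured via a resazurin/diaphorase fluorescence readout of residual NADH.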
DT40 TDP1 no CPT: qHTS for Inhibitors of human tyrosyl-DNA phosphodiesterase 1 (TDP1): qHTS in cells in absence of CPT; DT40 Tdp1-/- hTDP1 cells, no CPT, ATP luminescence, 48 h; Potency, µM (titrated, usually from 46.2 µM), inactives show at the top dose activity change, negative = growth inhibition, most hits filed as inhibitors; 420,000 tested, 15% active; further: potency means the concentration at half of the fitted maximal effect; nearly all actives have a fitted effect of over 55% in size
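Readout: luminescence from CellTiter-Glo after 30 min in the dark at RT. Cells: DT40 Tdp1-/- with stable hTDP1, 400/well. Exposure: compounds alone, ≥48 hr, 37 °C.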
TDP1 cell CPT: DT40-hTDP1 cell growth loss with CPT | chicken DT40 Tdp1-/-;hTDP1 cells + 20 nM CPT, ATP luminescence, 48 h | Potency, µM (top dose mostly 46.2 µM), for the others: top-dose activity change, negative = growth inhibition, most hits filed as inhibitors | 420,000 tested, 12% active | AID 686979; further: potency means the concentration at half of the fitted maximal effect; nearly all actives have a fitted effect of over 55% in size
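Chicken DT40 Tdp1-/- cells complemented with human TDP1, 400 cells/well, exposed to compounds plus 20 nM camptothecin for at least 48 h at 37 C; viability read as ATP content by CellTiter-Glo luminescence.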
VP16 counter: inhibits Gal4-VP16 luciferase reporter, ROR gamma counter-screen. AID 2546. Drosophila S2 Gal4-VP16 UAS-luciferase, luminescence, 20 h. 310,000 tested, 3.5% active. Potency, µM (highest dose often 53.6 µM), inactives show top-dose activity, negative = inhibition, actives largely listed as inhibitors;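 further: Gal4-VP16 expression switched on by copper sulfate through the metallothionein promoter; potency means the concentration at half of the fitted maximal effect; nearly all actives have a fitted effect of over 50% in size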
Active calls of the source: *. Unless noted, the call rests on the fitted dose curve; in most records, active means well fitted curve in the direction sought with a large enough effect; inconclusive means small, poorly fitted or top-dose-only effect, or another doubt; inactive means no such curve, though single readings can be large; an effect the other way counts as inactive or inconclusive. Unless noted, on the % scale 0 is the no-effect control and ±100 the full control effect.

How did O=C(NNc1nc2cc3c(cc2s1)OCO3)c1cccc(F)c1 do in these assays?
RORg inh: 4.5µM*; IL-1B inflam inh: 10; LDHA block: 1; DT40 TDP1 no CPT: inconclusive; TDP1 cell CPT: inconclusive; VP16 counter: inconclusive

Results for COc1ccccc1C1CC(=O)Nc2cc3c(cc21)OCCO3 (stereo not given) ?
RORg inh: -14%; IL-1B inflam inh: 42; LDHA block: 0; DT40 TDP1 no CPT: 5.2µM*; TDP1 cell CPT: 5.2µM*; VP16 counter: 11µM*

How did CCOc1ccc(NC(=O)COc2ccc(C(C)C)cc2)c2cccnc12 do in these assays?
LDHA block: 28

How did OCCNc1nc(-c2ccccc2)c2cc(Br)ccc2n1 do in these assays?
RORg inh: inconclusive; IL-1B inflam inh: -14; LDHA block: 2; DT40 TDP1 no CPT: inconclusive; TDP1 cell CPT: inconclusive; VP16 counter: 7%

How did Cc1c(Cl)cccc1NC(=O)N1CCCN(c2nc(-c3ccccc3)ns2)CC1 do in these assays?
RORg inh: 11%; IL-1B inflam inh: -61*; LDHA block: -3; DT40 TDP1 no CPT: inconclusive; TDP1 cell CPT: inconclusive; VP16 counter: 4%

Results for O=C(CCC1CCCC1)Nc1nc2ccccc2s1 ?
LDHA block: 1

What do the screens show for `Cc1cc(=O)c(C(=O)N2CCN(Cc3ccccc3)CC2)nn1-c1ccccc1F`?
LDHA block: -3

How did N#Cc1ccc(OCCOC(=O)c2ccccc2SCC2CCCO2)cc1 (stereo not given) do in these assays?
LDHA block: 4

Results for COc1cccc(CC2(CO)CCN(Cc3ccc4cccc(F)c4n3)CC2)c1 ?
RORg inh: 1%; IL-1B inflam inh: -71*; LDHA block: -6; DT40 TDP1 no CPT: inconclusive; TDP1 cell CPT: -19%; VP16 counter: 4%

What do the screens show for `Clc1ccc(/C=N/N=C(c2ccccc2)c2ccccc2)c(Cl)c1`?
LDHA block: 5

What do the screens show for `CCN1c2ccccc2NC2C1C(C(C)=O)C(=O)N2c1ccc(Cl)cc1` (stereo not given)?
RORg inh: -39%; IL-1B inflam inh: 31; LDHA block: 13; DT40 TDP1 no CPT: 16µM*; TDP1 cell CPT: 21µM*; VP16 counter: -1%

Results for CCc1ccc2oc(=O)cc(CN3CCN(c4ccccn4)CC3)c2c1 ?
LDHA block: -1

What do the screens show for `COc1ccc(C(=O)OCc2ncc(-c3ccccc3)o2)c(OC)c1`?
LDHA block: -4

Results for COc1ccc2oc(=O)c(C(C)=O)cc2c1 ?
RORg inh: -25%; IL-1B inflam inh: 8; LDHA block: 1; DT40 TDP1 no CPT: -2%; TDP1 cell CPT: 5%; VP16 counter: 18%

Results for COc1ccccc1CNC(=O)Cn1cc2c(n1)-c1c(oc(C(=O)N3CCOCC3)c1C)CC2 ?
LDHA block: 14; DT40 TDP1 no CPT: 23µM*; TDP1 cell CPT: inconclusive

Results for Cc1ccc(NC(=O)Cn2nc(-c3ccc(F)cc3)c3cnc4ccc(C)cc4c32)cc1 ?
LDHA block: 4; DT40 TDP1 no CPT: -1%; TDP1 cell CPT: -15%

What do the screens show for `COc1ccc2c(CNC3CCCCCC3)c(C(=O)O)n(Cc3ccc(C)cc3)c2c1`?
LDHA block: 4; DT40 TDP1 no CPT: inconclusive; TDP1 cell CPT: 26µM*

What do the screens show for `Cn1c(N)c(C(=O)COC(=O)Cc2c(F)cccc2Cl)c(=O)n(C)c1=O`?
IL-1B inflam inh: 16; LDHA block: -6; DT40 TDP1 no CPT: 2%; TDP1 cell CPT: 0%

Results for O=C(CSc1ccc(-c2ccccn2)nn1)Nc1cccc(F)c1 ?
RORg inh: -20%; IL-1B inflam inh: inactive; LDHA block: 0; DT40 TDP1 no CPT: 18µM*; TDP1 cell CPT: inconclusive; VP16 counter: -11%

How did O=C(CSc1nccn1-c1ccc(Cl)cc1)Nc1cccc2ccccc12 do in these assays?
LDHA block: 6; DT40 TDP1 no CPT: -14%; TDP1 cell CPT: inconclusive

How did COc1ccc(-c2[nH]ncc2-c2ccc3c(c2)OCCO3)c(O)c1 do in these assays?
RORg inh: inconclusive; IL-1B inflam inh: 7; LDHA block: 2; DT40 TDP1 no CPT: 7.3µM*; TDP1 cell CPT: 4.6µM*; VP16 counter: inconclusive

How did COc1ccc(-c2cc3ccc(OS(=O)(=O)c4ccc(C)cc4)cc3oc2=O)cc1OC do in these assays?
LDHA block: -3

What do the screens show for `COc1cccc2sc(N(CCCN(C)C)C(=O)COc3ccc(Cl)cc3)nc12`?
RORg inh: inconclusive; IL-1B inflam inh: -27; LDHA block: -3; DT40 TDP1 no CPT: inconclusive; TDP1 cell CPT: inconclusive; VP16 counter: -24%

What do the screens show for `Cc1ccccc1-c1noc(Cn2cnc3c2c(=O)n(C)c(=O)n3C)n1`?
LDHA block: -2

What do the screens show for `CCCn1nc(C(=O)NN2C(=O)NC3(CCCCC3)C2=O)c2ccccc2c1=O`?
LDHA block: -6

How did Cn1cc(/C=N/n2cnc3scc(-c4ccc(Cl)cc4)c3c2=O)c2ccccc21 do in these assays?
RORg inh: 4%; IL-1B inflam inh: 142; LDHA block: -3; DT40 TDP1 no CPT: 0.82µM*; TDP1 cell CPT: 0.58µM*; VP16 counter: -10%

Results for CC1(C)CC2(C)OC2C2(C1)N=NC(=Nc1ccccc1)O2 (stereo not given) ?
IL-1B inflam inh: -99*; LDHA block: -6; DT40 TDP1 no CPT: 4.1µM*; TDP1 cell CPT: 4.1µM*

Results for CCOC1OC(=O)C(Cl)=C1Nc1ccc(C)c(C)c1 (stereo not given) ?
LDHA block: 8
